We go through 110 compounds from PubChem BioAssay AID1045 (SRMLSC, 2008).

SMILES strings stand for the structures. Hit rate of the full screen: of about 1,500 compounds, about 1,400 (93%) were called active. So high a share suggests a set chosen from earlier hits. The list is a sample of the results. Results with a measured potency or affinity are listed apart. A number with no mark means an inactive call. No rule for the calls is given here.

This test can be described thus: viability of HCT116 lacking mutant beta-catenin – cell-based, human colon tumor, dose response (AID 1045). Particulars: HCT116 beta-catenin knockout viability, CellTiter-Glo, 60 h; series mostly up to 30 µM; viability: at the top concentration. On the technique in general: Cellular ATP, detected with luciferase, serves as a proxy for viable cell number.
Take `c1ccc(-c2cc3n(c2)CCc2ccccc2-3)cc1`: the viability – broadly, a read-out of living cells in per cent, often relative to untreated cells – was 80.8%. On to `CC(C[N+](C)(C)C)OC(N)=O` (stereo not given), for which the “viability” value is 94.6%.

Take `CC1CCN(CC(=O)N2c3ccccc3CCc3ccccc32)CC1`: the “viability” value was 91.3%. Take `O=C(CSc1nnc(-c2ccccc2Cl)o1)Oc1ccc(Br)cc1`: the “viability” value was 102%. With `Cc1ccc(C(=O)Nc2ccccc2C(=O)NC(C(=O)O)C(C)C)cc1` (stereo not given) the figure was 92.6%; with `CCOC(=O)Nc1ccc(C)cc1Br`, 97.8%; with `Cc1nn(C(=O)N2CCOCC2)c(C)c1C`, 93.1%. With `O=S(=O)(NCCc1csc(-c2cccnc2)n1)c1ccc2c(c1)OCCO2` the figure was 97.6%; with `CCOc1ccccc1NC(=O)Cn1cnc2c(nnn2-c2cccc(OC)c2)c1=O`, 89.3%. With `COCCn1c(=NC(=O)CSCC(=O)Nc2cc(C)on2)sc2cc(C(=O)OC)ccc21`, the “viability” value is 114%. Under `CCOc1c(OC)ccc2c3c(c(=O)oc12)CCCC3` stands 92.8%; under `CCOc1ccc(C2/C(=C(\O)c3c(C)[nH]c(C(=O)OC)c3C)C(=O)C(=O)N2CCN(C)C)cc1` (stereo not given), 101%. Take `COC(=O)c1cn(NC(=O)c2cc(OC)c(OC)c(OC)c2)c(=O)c2ccccc12`: the “viability” value was 80%. Turning to `Cc1[nH]nc2c1C(c1ccsc1C)C(C#N)=C(N)O2` (stereo not given), the “viability” value was 94.6%. Under `CC(C)CCCCCCNC(=S)Nc1ccc(S(=O)(=O)N2CCOCC2)cc1` stands 83.6%. Under `CC(=O)c1c(C)nc(-c2ccc(Cl)cc2Cl)n1O` stands 94.7%; under `Cc1cc(NC(=O)CSc2nc(-c3cccnc3)ccc2C#N)no1`, 88.9%; under `[N-]=[N+]=NC1C[C@H](n2ccc(=O)[nH]c2=O)O[C@@H]1CO` (stereo not given in full), 97.4%. Under `COC(=O)c1cccc(N2C(=O)C(Cl)=C(N3CCOCC3)C2=O)c1` stands 84.8%; under `CS(=O)(=O)c1nc(-c2cccs2)cc(C(F)(F)F)n1`, 97.9%; under `N#CC(c1ccc(Cl)nn1)c1ccc(Cl)cc1Cl` (stereo not given), 87%.

On to `CCCCN(C)C(=O)C1CCC(=O)N(c2cc(OC)c(OC)c(OC)c2)C1c1ccc(OC)cc1` (stereo not given), for which the “viability” value was 100%. Under `O=C(NCc1ccc(F)cc1)C1C2C=CC3(CN(Cc4cccnc4)C(=O)C13)O2` (stereo not given) stands 99.1%; under `COCCNC(=O)NC1(C(F)(F)F)Oc2ccc(Cl)cc2O1` (stereo not given), 90.1%; under `COC(=O)c1ccc(/C=C(\C#N)C(=O)NC(C)c2ccccc2)cc1` (stereo not given), 81.2%. Under `COC(=O)c1ccc(Oc2nc(C(N)=O)cc(-c3ccccc3)n2)cc1` stands 89.1%; under `CC(C)(C)c1ccc(CNc2ccc([N+](=O)[O-])cn2)cc1`, 87.2%. With `Cc1ccc(CNc2ccc(O)cc2)cc1`, the “viability” value is 89.3%. `CCN(CCNC(=O)Nc1ccc(Cl)cc1)c1ccccc1`: the “viability” value is 99.3%. Under `O=C(c1nnc(Cc2ccc(Cl)cc2)o1)N1CCc2ccccc2C1` stands 87.9%; under `CN1CCN(c2nc(N3CCN(c4ccccc4)CC3)ncc2F)CC1`, 80.7%; under `CNC(=O)C1C(=S)NC(N)=C(C#N)C1c1ccccc1` (stereo not given), 81.2%.

On to `CCC(Sc1nc2sc(C(=O)OC)c(C)c2c(=O)n1N)C(=O)N(CC)CC` (stereo not given), for which the “viability” value is 98.7%. For the compound `Cc1cc(NS(=O)(=O)c2ccccc2)cc(Cl)c1O`, the “viability” value is 94.8%.

For the compound `O=C(NNc1nc2cc3c(cc2s1)OCO3)c1cccc(F)c1`, the “viability” value is 91%. Consider `COc1ccc(C(=O)OC2CCN(c3ncc(C(F)(F)F)cc3Cl)CC2)cc1`, for which the “viability” value was 92.8%. For the compound `COc1ccc(CCN2C(=O)CN(Cc3ccccc3)CC2=O)cc1OC`, the “viability” value was 86.4%. With `O=C(NCCOc1ccccc1)C(c1ccccc1)c1ccccc1` the figure was 101%. With `Cc1cc2ncn(C(=O)N3CCC(C)CC3)c2cc1C` the figure was 96.2%; with `COC(C)(C)[C@H](O)COc1c2ccoc2cc2oc(=O)ccc12`, 96.7%. Under `CCOC(=O)c1[nH]c2ccc(OC)cc2c1NC(=S)N1CCN(c2ccccc2)CC1` stands 93.1%; under `Oc1ccc(C=Nc2ccc3ncccc3c2)c(O)c1`, 82.3%. For `CCN(CC)S(=O)(=O)c1ccc(-c2nnc(SCc3nnc(-c4ccccc4)o3)o2)cc1`, the “viability” value is 81.1%. Under `O=C(Nc1cccc(C(F)(F)F)c1)C12CC3CC(CC(C3)C1)C2` stands 91.7%; under `CN(C)c1nn(C(=O)Nc2cccc(C(F)(F)F)c2)cc1-c1ccccc1`, 82.9%; under `CCCCCn1c(Sc2ccccc2)nc2c1c(=O)[nH]c(=O)n2C`, 83.4%. With `CC(C(=O)NC(=O)NCc1ccccc1)N1C(=O)c2ccccc2C1=O` (stereo not given) the figure was 107%; with `Cc1cc(NC(=O)Cn2c(=O)n(Cc3ccccc3)c(=O)c3ccccc32)no1`, 83.5%; with `Cc1cc(Cl)ccc1N=c1ssnc1Cl`, 91.1%. Turning to `CCN(CC)C(=O)CCCOc1ccc(Cl)cc1Cl`, the “viability” value was 83%. Under `O=C(Nc1cccc2ccccc12)N1CCN(Cc2ccc3c(c2)OCO3)CC1` stands 96.3%; under `COc1ccc(C(C)=O)cc1CSc1nc2ccccc2o1`, 96.2%; under `CCOC(=O)C1=C(C)NC(=S)N(C(C)=O)C1c1ccc(Cl)cc1` (stereo not given), 82.2%.

As for `Cc1cc(C)c2c(=O)n(CC(=O)N3CCC(Cc4ccccc4)CC3)sc2n1`, the “viability” value is 80.1%.

For the compound `Cc1sc2c(=O)n3c(nc2c1C(=O)NCCCN1CCOCC1)CCCCC3`, the “viability” value is 97.5%. With `CCCCNS(=O)(=O)c1ccc2nc(-c3cccnc3)cc(C(=O)NC3CC3)c2c1` the figure was 92.2%; with `O=C(NCc1ccccn1)c1c(O)c2cccc3c2n(c1=O)CC3`, 97.4%.

`CNC(=S)N/N=C(\C)c1ccc(N2CCOCC2)cc1`: the “viability” value is 91.4%. Regarding `COc1cccc(OCC(=O)NN=C2c3ccccc3-c3ccccc32)c1`, the “viability” value was 97%. Consider `O=C(CSc1ncnc2c1nnn2-c1ccc(F)cc1)NCC1CCCO1` (stereo not given), for which the “viability” value was 84%. With `Cc1cc(NC(=O)c2sc(Nc3cccc(C(F)(F)F)c3)nc2N)no1` the figure was 88.3%. For the compound `COc1ccc(Nc2oc(COc3ccc(Cl)cc3)nc2C#N)cc1`, the “viability” value was 84.1%.

In the case of `CCCn1c(SCC(=O)c2ccc3c(c2)NC(=O)CO3)nc2ccccc21`, the “viability” value is 82.9%.

Take `C=CCNc1nc(Nc2ccc(-c3nc4ccccc4o3)cc2)nc(N2CCOCC2)n1`: the “viability” value is 93.2%. Regarding `CCOC(=O)c1c(C2COc3ccccc3O2)csc1NC(=O)c1ccccc1` (stereo not given), the “viability” value was 87.7%. Under `O=C(CCNc1cc(Cl)cc(Cl)c1)c1ccco1` stands 87.6%; under `O=C(NCc1ccc2c(c1)OCO2)c1ccc2c(c1)C(=O)N(CC1CCCO1)C2=O` (stereo not given), 105%. With `COC(=O)COc1ccc(S(=O)(=O)NCc2ccncc2)cc1` the figure was 96.7%; with `C=CCNC(=O)c1ccccc1NC(=O)c1ccccc1C`, 101%; with `CCOc1ccc(N(CC(=O)NC2CCCCCC2)S(=O)(=O)c2c(C)noc2C)cc1`, 101%. With `Nc1c(NCCN2CCOCC2)c2ccccc2oc1=O` the figure was 85.6%; with `COc1cccc2cc(C(=O)N(C)C)c(=O)oc12`, 92.8%; with `Cc1[nH]nc2c1C(C1CC=CCC1)C(C#N)=C(N)O2` (stereo not given), 96.1%.

With `Cc1cc(C)c2c(=O)n(CC(=O)NCCCN3CCOCC3)sc2n1`, the “viability” value is 83.9%. In the case of `N/C(=N\c1nc(C(F)(F)F)cc(=O)[nH]1)Nc1ccc(Cl)cc1`, the “viability” value is 90.8%. Under `OCCn1c(C(F)(F)F)nc2ccccc21` stands 90.5%. With `COC(=O)Nc1nc2c(s1)CCCC2` the figure was 104%; with `O=C(N/N=C/c1ccc(O)c(O)c1O)/C(=C/c1ccc([N+](=O)[O-])cc1)NC(=O)c1ccccc1`, 81.1%; with `COc1ccc(N2CCN(C(c3cc(OC)ccc3OC)c3nnnn3CC3CCCO3)CC2)cc1` (stereo not given), 89.4%. Turning to `Cc1cccc(CS(=O)(=O)c2nnc([C@H](Cc3ccccc3)NC(=O)OC(C)(C)C)o2)c1`, the “viability” value was 92.4%.

Take `CCCCS/C(N)=N/N=C/c1ccccc1O`: the “viability” value was 97.4%. Under `CC(C)c1cc(=O)oc2c3c4c(cc12)CCCN4CCC3` stands 86.2%; under `CN1/C(=C\C(=S)NC(=O)c2ccc([N+](=O)[O-])cc2)C(C)(C)c2ccccc21`, 94.3%; under `O=S(=O)(c1cccc2ccccc12)N1CCSC1`, 96.6%. With `CCCCn1c(=NC(=O)c2ccco2)c(C(=O)OCC)cc2c(=O)n3ccccc3nc21` the figure was 81.3%; with `Cc1cc(Nc2ccccc2)nn1C(=O)c1ccccc1`, 98.3%.

As to `CCCC(=O)Nc1ccc(C)c(O)c1`, the “viability” value was 93.3%. Under `COC(=O)c1cc(OC)c(OC)cc1NC(=O)c1ccccc1` stands 89%.

As to `OC1(c2cccc(C(F)(F)F)c2)CCN(c2ccc(-c3ccccc3)nn2)CC1`, the “viability” value is 93.7%.

On to `CCN(CC)c1ccc(N=Cc2ccc(N(CC)CC)cc2O)cc1`, for which the “viability” value was 87.8%.

Regarding `CCCCNC(=O)Nc1c(C(=O)OC)[nH]c2ccc(C)cc12`, the “viability” value was 81.5%. Under `CN(C)S(=O)(=O)c1cccc(NC(=O)COC(=O)c2cccc(S(=O)(=O)N3CCc4ccccc4C3)c2)c1` stands 91.7%; under `c1ccc2c(c1)CCCC2C1=NCCN1` (stereo not given), 96.7%.

Regarding `O=C(Nc1cccc2ccccc12)c1onc2c1CCCC2`, the “viability” value was 87.9%. Under `COc1ccc(NC(=O)CCCn2c(=O)c3sccc3n(Cc3ccccc3)c2=O)cc1` stands 90.1%; under `OC1C2CN3CCN(C2)CC1(Cc1ccccc1)C3` (stereo not given), 97.8%; under `O=C(c1ccc2c(=O)n(CC3CCCO3)c(=S)[nH]c2c1)N1CCN(c2ccccc2)CC1` (stereo not given), 99.5%. With `CCOC(=O)N1CCN(C(=O)c2nn(-c3ccc(C)cc3)c(=O)c3c2c2ccccc2n3C)CC1` the figure was 88.9%; with `C=CCNc1nnc(SC2CC(=O)N(c3ccc(OC)cc3)C2=O)s1` (stereo not given), 101%. Under `COc1ccc(S(=O)(=O)CCC(=O)N(C)c2ccc(OC)cc2OC)cc1` stands 87%; under `Cc1c(Cl)ccc2sc(NC(=O)CN3C(=O)c4ccccc4C3=O)nc12`, 101%; under `CCCCN1C[C@H](O)[C@@H](O)[C@H](O)[C@H]1CO`, 99.3%.

Take `O=C(COC(=O)c1c2c(nc3ccccc13)CCCC2)Nc1ccc2c(c1)OCO2`: the “viability” value is 83.9%. `O=C(COC(=O)c1cccnc1Nc1cccc(C(F)(F)F)c1)NCc1ccc2c(c1)OCO2`: the “viability” value was 84.7%. Under `CCOC(=O)Cn1c2ccccc2c2nc3ccccc3nc21` stands 89.9%; under `Cc1ccc(Cn2nc(C)c(NC(=O)CSc3nc4c(c(C(F)(F)F)n3)CCc3ccccc3-4)c2C)cc1`, 90.2%.

`COc1ccc(CCn2c(N)c(C(=O)NCc3ccco3)c3nc4ccccc4nc32)cc1OC`: the “viability” value was 81.8%.

Consider `COc1ccccc1CN=Cc1[nH]c2ccc(Br)c(Cl)c2c1O`, for which the “viability” value was 80.3%. With `COc1ccc(C(=O)OCC(=O)c2cc(OC)ccc2OC)c(OC)c1` the figure was 88.4%; with `O=C1[C@H]2[C@H]3[C@H](O)[C@H](O)C/C(=N\OC[C@@H](O)COCc4ccco4)[C@@H]3CC[C@H]2C(=O)N1c1ccc(F)cc1F`, 93.9%.
